Experimental data as given in PubChem BioAssay AID1159580 (chemical genetic matrix, 2015).
In all, about 5,500 compounds went through this assay and about 2,000 (36%) were called active. Roughly 18% stayed inconclusive and do not appear here. No stated cut-off is given here; in the data, active means normalized growth mostly below about 0.91 (no sharp cut-off); inconclusive means no clear call, values can overlap the other calls; inactive means mostly above about 0.92. The list shows a part of the results.

Experiment: chemical genetic growth profiling, strain panel (AID 1159580);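 further: tested at 20 µM; growth read once vehicle control cultures reached saturation at 30 °C; 1 = growth at the plate median or of vehicle wells; lower values mean less growth of the strain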
Settings: S. cerevisiae deletion strains, growth OD

Measured: normalized growth

O=C(O)C1=CC(=C(c2ccc(O)c(C(=O)O)c2)c2ccc(O)c(C(=O)O)c2)C=CC1=O
inactive: locus YAL013W, strain DEP1, hits give low values 0.976 | locus YAL021C, strain ccr4, hits give low values 0.952 | locus YAL026C, strain drs2, hits give low values 0.983 | locus YAL030W, strain snc1, hits give low values 0.986 | locus YAL040C, strain CLN3, hits give low values 1.02 | locus YBL061C, strain skt5, hits give low values 0.963 | locus YBR009C, strain hhf1, hits give low values 1 | locus YBR023C, strain chs3, hits give low values 0.976 | locus YBR171W, strain sec66, hits give low values 0.963 | locus YBR231C, strain swc5, hits give low values 0.954 | locus YBR279W, strain paf1, hits give low values 0.968 | locus YCL011C, strain gbp2, hits give low values 0.974 | locus YCL016C, strain dcc1, hits give low values 0.995 | locus YCL061C, strain MRC1 (second series), hits give low values 0.98 | locus YCL061C, strain MRC1, hits give low values 0.999 | locus YCL069W, strain vba3, hits give low values 0.972 | locus YCR088W, strain abp1, hits give low values 0.985 | locus YDL005C, strain med2, hits give low values 0.966 | locus YDL040C, strain nat1, hits give low values 0.987 | locus YDR001C, strain nth1, hits give low values 0.992 | locus YDR069C, strain doa4, hits give low values 0.917 | locus YDR137W, strain rgp1, hits give low values 1.06 | locus YDR150W, strain NUM1, hits give low values 0.97 | locus YDR159W, strain sac3, hits give low values 1.03 | locus YDR195W, strain ref2 1 | locus YDR297W, strain sur2, hits give low values 0.978 | locus YDR334W, strain swr1, hits give low values 0.957 | locus YDR335W, strain msn5, hits give low values 0.965 | locus YDR392W, strain spt3, hits give low values 0.95 | locus YEL003W, strain gim4, hits give low values 0.973 | locus YEL037C, strain rad23, hits give low values 0.966 | locus YEL061C, strain CIN8 (second series), hits give low values 0.979 | locus YER002W, strain NOP16, hits give low values 1.02 | locus YER015W, strain faa2, hits give low values 0.952 | locus YER016W, strain bim1, hits give low values 0.985 | locus YER111C, strain swi4, hits give low values 0.961 | locus YER155C, strain BEM2 (second series), hits give low values 0.953 | locus YFR010W, strain ubp6, hits give low values 0.976 | locus YGL167C, strain pmr1, hits give low values 0.97 | locus YGL173C, strain kem1, hits give low values 0.984 | locus YGL227W, strain vid30, hits give low values 0.988 | locus YGL240W, strain doc1, hits give low values 0.985 | locus YGL253W, strain hxk2, hits give low values 0.978 | locus YHR013C, strain ard1, hits give low values 0.952 | locus YHR027C, strain rpn1, hits give low values 0.98 | locus YHR030C, strain SLT2, hits give low values 1.01 | locus YHR079C, strain IRE1, hits give low values 1 | locus YHR142W, strain chs7, hits give low values 0.946 | locus YJL092W, strain hpr5, hits give low values 0.97 | locus YJL095W, strain BCK1 (second series), hits give low values 0.963 | locus YJL095W, strain BCK1, hits give low values 0.982 | locus YJL115W, strain asf1, hits give low values 0.999 | locus YJL129C, strain trk1, hits give low values 1.01 | locus YJL154C, strain vps35, hits give low values 0.982 | locus YJL164C, strain tpk1, hits give low values 0.969 | locus YJL166W, strain qcr8, hits give low values 0.979 | locus YJL187C, strain SWE1, hits give low values 0.969 | locus YJR066W, strain TOR1, hits give low values 0.877 | locus YJR075W, strain HOC1, hits give low values 0.974 | locus YKL160W, strain elf1, hits give low values 0.976 | locus YKR026C, strain gcn3, hits give low values 0.989 | locus YKR091W, strain srl3, hits give low values 0.981 | locus YLL001W, strain dnm1, hits give low values 0.998 | locus YLL026W, hits give low values 0.985 | locus YLL041C, strain sdh2, hits give low values 0.981 | locus YLR027C, strain aat2, hits give low values 0.981 | locus YLR113W, strain HOG1, hits give low values 1.05 | locus YLR221C, strain rsa3, hits give low values 0.983 | locus YLR258W, strain gsy2, hits give low values 0.967 | locus YLR262C, strain YPT6 (second series), hits give low values 0.973 | locus YLR320W, strain mms22, hits give low values 0.985 | locus YLR342W, strain FKS1, hits give low values 0.978 | locus YLR357W, strain rsc2, hits give low values 0.857 | locus YLR370C, strain arc18, hits give low values 0.98 | locus YLR384C, strain iki3, hits give low values 0.957 | locus YML120C, strain ndi1, hits give low values 0.978 | locus YMR125W, strain sto1, hits give low values 0.958 | locus YMR129W, hits give low values 0.989 | locus YMR205C, strain PFK2, hits give low values 1.01 | locus YMR231W, strain pep5, hits give low values 0.946 | locus YNL071W, strain lat1, hits give low values 0.974 | locus YNL175C, strain NOP13, hits give low values 1 | locus YNL183C, strain NPR1, hits give low values 0.913 | locus YNL197C, strain WHI3, hits give low values 1 | locus YNL209W, strain ssb2, hits give low values 0.952 | locus YNL224C, strain SQS1, hits give low values 1.03 | locus YNL248C, strain rpa49, hits give low values 0.999 | locus YNL322C, strain KRE1 (second series), hits give low values 0.999 | locus YNL322C, strain KRE1, hits give low values 0.93 | locus YNR049C, strain mso1, hits give low values 0.992 | locus YOR001W, strain rrp6, hits give low values 0.959 | locus YOR070C, strain gyp1, hits give low values 0.995 | locus YOR080W, strain dia2, hits give low values 0.988 | locus YOR083W, strain WHI5 (second series), hits give low values 0.999 | locus YOR083W, strain WHI5, hits give low values 0.97 | locus YOR231W, strain MKK1, hits give low values 1.01 | locus YOR265W, strain rbl2, hits give low values 0.99 | locus YOR270C, strain vph1, hits give low values 0.942 | locus YOR290C, strain snf2, hits give low values 0.966 | locus YPL055C, strain LGE1, hits give low values 0.961 | locus YPL078C, strain atp4, hits give low values 0.982 | locus YPL106C, strain sse1, hits give low values 0.915 | locus YPL240C, strain hsp82, hits give low values 0.973 | locus YPL256C, strain CLN2, hits give low values 1.06
active: locus YGR229C, strain SMI1, hits give low values 0.823 | locus YMR058W, strain fet3, hits give low values 0.714 | locus YOR106W, strain vam3, hits give low values 0.836 | locus YPL051W, strain arl3, hits give low values 0.907
